BoNT-A LC inh2 – blocks Botulinum neurotoxin A light chain protease | 360,000 compounds, 0.17% hits | AID 588499 | multiplex microsphere protease substrate cleavage, flow cytometry | inhibition, % at 10 µM; note: plate controls were buffer without enzyme for full effect and enzyme alone for no effect
BoNT F protease – blocks Botulinum neurotoxin F light chain protease. 360,000 compounds, 0.22% hits. inhibition, % at 10 µM. Multiplex microsphere protease cleavage assay, flow cytometry; in the data active = inhibition above about 35%, passing the limit was not always enough; inconclusive = no clear call, values can overlap the other calls; note: plate controls were buffer without enzyme for full effect and enzyme alone for no effect
Autofluor counter – compound fluorescence in toxin protease inhibitor counterscreen; compound autofluorescence counterscreen, microsphere flow cytometry; hits give high values; fluorescence intensity (concentration not given with the values); 360,000 compounds, 3.1% hits; in the data active = fluorescence intensity above about 16000; inconclusive = no clear call, values can overlap the other calls
Anthrax LF inh2 – blocks Bacillus anthracis lethal factor protease | 360,000 compounds, 0.12% hits | P15917 | AID 588501 | inhibition, % at 10 µM | multiplex microsphere protease cleavage assay, LF; note: plate controls were buffer without enzyme for full effect and enzyme alone for no effect
SSB-PriA inh – K. pneumoniae PriA-SSBct interaction inhibition; AlphaScreen SSBct-PriA binding, biotinylated peptide; inhibition, % at 33 µM; 430,000 compounds, 0.6% hits; AID 1272365; in the data active = inhibition mostly above about 37%, no sharp cut-off; inactive = mostly below about 20%;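 note: plate controls were negative control peptide for no effect and reference peptide for full effect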
* marks the source's active call; other numbers are inactive results; ? = inconclusive; / = not tested or not shown. An excerpt weighted towards active compounds, which were near 3.1% of everything screened. Cut-off read from the data, not from the text of the source, unless noted: active = inhibition above about 30%; inconclusive = no clear call, values can overlap the other calls; inactive = below that.

SMILES	BoNT-A LC inh2	BoNT F protease	Autofluor counter	Anthrax LF inh2	SSB-PriA inh
O=S(=O)(NCCOc1ccccc1)c1ccc2ccccc2c1	?	3.3	19154*	1.7	-19.2
COc1cccc(CNC(=O)Cc2csc(Nc3cc(OC)ccc3OC)n2)c1	/	/	/	/	22.0*
CCc1nc(Nc2ccc(N(C)C)cc2)c2oc3ccccc3c2n1	/	/	/	/	67.0
CCCCSc1nc2sc3c(c2c(=O)n1-c1ccccc1)CCN(C)C3	52.0*	21.0	4210	13.9	-0.9
COCC(=O)N1CCCc2ccc(NS(=O)(=O)C3CCCCC3)cc21	/	/	/	/	-9.0
CCCCNC(=O)Nc1cc(C(F)(F)F)c[nH]c1=O	-3.0	-5.5	24583*	-1.4	-8.1
Cc1c(NS(=O)(=O)c2ccccc2)c(=O)n(-c2ccccc2)n1C	0.6	-6.2	3689	-2.7	-6.0
COc1ccc(N(C)S(=O)(=O)c2c(C)[nH]c(=O)[nH]c2=O)c(OC)c1	0.4	-2.1	23317*	-3.2	-9.0
Cc1noc(C)c1S(=O)(=O)NCCSC1CCOCC1	/	/	/	/	-6.0
O=S(=O)(NCCSc1ccc(Cl)cc1)c1ccc(F)cc1	-0.1	-3.7	16419*	-2.1	-47.7
CCOC(=O)N1CCC(Nc2nc(OC)nc(OC)n2)CC1	?	1.2	22300*	-3.2	-4.1
Cc1c(Cl)cccc1NC(=O)CC(C(=O)O)C1CCCO1 (stereo not given)	0.7	0.5	22699*	-2.7	-10.3
CC1(C)CC(=O)C(C=NCCc2ccc(S(N)(=O)=O)cc2)=C(O)C1	-2.1	-7.1	23978*	-2.0	1.9
O=C(CSC1=NCCS1)Nc1ccc(S(=O)(=O)N2CCCCCC2)cc1	0.9	1.4	23340*	-1.4	-16.3
O=[N+]([O-])c1ccc(C=NNc2nc(N3CCCC3)nc(N3CCCC3)n2)o1	/	/	/	/	1.3
O=C(Cc1c(Cl)cccc1Cl)NCCc1ccc(Cl)cc1	-0.9	-10.3	9129	-1.0	-14.1
COc1ccc(C(=O)NCCc2nnc(SCC(=O)Nc3ccc(Br)cc3)n2C)cc1	0.2	-0.1	9873	0.6	-1.5
Cc1cccc(C(=O)Nc2nc(-c3ccccn3)cs2)c1C	/	/	/	/	73.2*
COC1=CC(=Cc2c(N)n3nc(CC(=O)N4CCOCC4)sc3nc2=O)C=CC1=O	/	/	/	/	2.6
CCn1cc(Cl)c(C(=O)Nc2ccccc2C(N)=O)n1	-1.4	-12.3	4496	-1.8	44.9*
CC(C)Oc1ccc(C(=O)N(Cc2ccsc2)Cc2ccco2)cc1	/	/	/	/	5.0
CC1CCCN(c2oc(-c3cccc4ccccc34)nc2C#N)C1 (stereo not given)	10.0	16.3	17536*	-15.0	-10.6
Cc1nn(-c2ccccc2)c(OC(=O)c2cccs2)c1S(=O)(=O)c1ccc([N+](=O)[O-])cc1	-0.4	-0.2	16331*	-3.4	-10.7
Cn1nc(-c2ccc(F)cc2)cc1C(=O)Nc1ccsc1-c1nc(C2CC2)no1	/	/	/	/	-37.0
COC(=O)CCC(=O)NNC(=O)c1cccc(Cl)c1	-6.4	-7.0	25239*	-2.2	-9.6
SMILES	BoNT-A LC inh2	BoNT F protease	Autofluor counter	Anthrax LF inh2	SSB-PriA inh
O=C(Cc1ccc2c(c1)OCO2)N1CCCC(Oc2cccnn2)C1 (stereo not given)	/	/	/	/	-13.0
O=C(Nc1nc(-c2ccccc2Cl)cs1)c1cccnc1	-0.1	1.1	20683*	0.0	-6.6
COc1ccccc1NC(=O)N1CCCC(C(=O)Nc2cccc(C)c2C)C1 (stereo not given)	0.6	1.1	8686	2.8	-5.1
CC(C)C(=O)N1CCc2ccc(NC(=O)Cc3ccc(Cl)cc3)cc2C1	/	/	/	/	-8.0
C=CCc1ccc(OCCOCCN(C)C)c(OC)c1	-0.3	14.0	3818	-2.2	-9.1
O=C(c1cccc(Nc2nn3c(=O)c4ccccc4nc3s2)c1)N1CCN(c2ncccn2)CC1	/	/	/	/	-8.0
Cc1nn2c(c1-c1ccc(Cl)cc1)N=C(c1ccco1)CC2c1ccccc1 (stereo not given)	6.3	2.7	22364*	-1.0	17.9
CS(=O)(=O)OC1C=CS(=O)(=O)C1 (stereo not given)	/	/	/	/	-9.0
O=C(CSc1cccc2cccnc12)NN=Cc1cccnc1	/	/	/	/	83.4*
O=C(CSc1ncnc2scc(-c3ccccc3)c12)N1CCCCCC1	/	/	/	/	-15.0
CCN1CCN(c2cc(N3CCCC3)c(F)cc2[N+](=O)[O-])CC1	-1.0	2.2	10198	-0.4	14.5
O=C(c1ccco1)N(CCCn1ccnc1)c1nc2ccccc2s1	/	/	/	/	72.2*
CSc1ccccc1NC(=O)Nc1cccc(Cl)c1Cl	0.0	-0.1	20444*	1.1	-19.1
CN(C)c1cccc(C(=O)N2CCC(c3ccsc3)CC2)c1	/	/	/	/	-25.0
CCOC(=O)CSc1nc(-c2ccccc2)nc2ccccc12	3.8	2.8	21864*	-2.0	-58.3

From PubChem
